# Reference: PubChem BioAssay (NCATS)
# Unmarked numbers belong to inactive results. Calls follow the shape of the dose curve; as a rule, active = well fitted activation curve with a large enough effect; inconclusive = small, poorly fitted or top-dose-only effect; inactive = no such curve, though single readings can be large or run the other way.
# Biological target: Cytochrome P450 3A4 (Homo sapiens) (UniProt P08684)
# Assay: qHTS Assay for Activators of Cytochrome P450 3A4 (AID 885); also: nearly all actives have a fitted effect of over 65% in size
# Details: recombinant CYP3A4, Luciferin-PPXE luminescence, 60 min; series mostly up to 57.1 µM; activity change, positive = activation: at the top concentration
# Description: NIH Molecular Libraries Screening Centers Network [MLSCN]
# NIH Chemical Genomics Center [NCGC]
# The P450 gene superfamily is involved in the metabolism and clearance of xenobiotics. This assay used human CYP3A4 to measure the dealkylation of luciferin-6' phenylpiperazinylyl (Luciferin-PPXE; […]) to luciferin. The luciferin is then measured by luminescence after the addition of a luciferase detection reagent. Luciferin-PPXE concentration in the assay was equal to its KM for CYP3A4. Inhibitors and some substrates limit the production of luciferin, and decrease measured luminescence; activators increase the production of luciferin and luminescence.
# NCGC Assay Protocol Summary:
# Two uL of enzyme and substrate mix (final concentrations: 20nM CYP3A4, 25uM Luciferin-PPXE, 200mM KPO4) were dispensed into a white, solid bottom 1536-well microtiter plate. 23nL of compound was transferred by a pin tool. The plate was incubated at RT for 10 min. Two uL of an NADPH regeneration solution (Promega supplied reagent) was dispensed and the reaction was allowed to continue for 60 min at RT. Then the reaction was stopped by reconstituted luciferin detection buffer. After another 20 min of incubation the plate was read on the ViewLux (Perkin Elmer) at 60 sec exposure and 2x2 binning. This protocol was carried out with Promega-Glo reagents and further information can be found at http://www.promega.com/tbs/tb325/tb325.pdf. Data were normalized to the to AC100 inhibition (57 uM ketoconazole).
# Keywords: P450, CYP2D6, Luciferase, MLSMR, MLSCN, NIH Roadmap, qHTS, NCGC
# Cytochrome P450 3A4 (Homo sapiens), sequence (P08684 whole entry, looked up): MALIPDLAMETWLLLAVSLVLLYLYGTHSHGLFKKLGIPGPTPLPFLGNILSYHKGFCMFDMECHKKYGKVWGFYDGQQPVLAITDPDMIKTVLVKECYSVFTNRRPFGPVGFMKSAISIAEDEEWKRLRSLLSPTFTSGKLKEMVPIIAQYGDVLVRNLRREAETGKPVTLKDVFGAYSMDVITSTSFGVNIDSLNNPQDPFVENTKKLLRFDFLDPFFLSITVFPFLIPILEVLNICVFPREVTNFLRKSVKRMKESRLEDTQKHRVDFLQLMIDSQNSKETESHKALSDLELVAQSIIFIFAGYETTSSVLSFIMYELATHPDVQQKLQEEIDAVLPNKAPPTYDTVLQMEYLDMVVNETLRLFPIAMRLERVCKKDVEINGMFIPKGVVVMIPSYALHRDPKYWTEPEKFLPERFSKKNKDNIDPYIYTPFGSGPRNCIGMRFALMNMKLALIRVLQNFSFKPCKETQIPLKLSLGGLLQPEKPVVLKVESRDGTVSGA
row,SMILES,"activity change, positive = activation"
1,Nc1cc([N+](=O)[O-])ccc1C(=O)O,-33.4%
2,COc1cccc(N)c1,-47.6%
3,O=C1NC(=O)c2cc([N+](=O)[O-])ccc21,-70.3%
4,CCC(=O)/C=C/C1C(C)=CCCC1(C)C (stereo unspecified),-40.2%
5,Cc1cc(C2(c3cc(C)c(O)cc3C)OS(=O)(=O)c3ccccc32)c(C)cc1O,-57.6%
6,C[C@@H]1O[C@@H](O[C@@H]2[C@@H](O)[C@H](OCCc3ccc(O)c(O)c3)O[C@H](CO[C@@H]3O[C@H](CO)[C@@H](O)[C@H](O)[C@H]3O)[C@H]2OC(=O)/C=C/c2ccc(O)c(O)c2)[C@H](O)[C@H](O)[C@H]1O,-20.7%
7,CCOc1cc(OCC)c(C(C)=O)cc1OCC,-37.6%
8,Cc1ccc2nc(-c3ccc(N)cc3)sc2c1S(=O)(=O)O,-53.9%
9,Cc1ccc(Cl)cc1N,-34.6%
10,Nc1cc(Cl)c([N+](=O)[O-])cc1O,-52.2%
11,Nc1cc(Cl)c(N)c(Cl)c1,-44.2%
12,CCNc1cc(O)ccc1C,-44.8%
13,Nc1nc(-c2ccccc2)cs1,-91.2%
14,COc1ccc(N)c(OC)c1,-59.7%
15,Oc1cccc(Nc2ccccc2)c1,-57.7%
16,Cc1ccc(S(=O)(=O)NC2CCCCC2)cc1,-33.1%
17,S=C([S-])NCCNC(=S)[S-].[Zn+2],-57.8%
18,CCN(CC)c1cccc(O)c1,-37%
19,CCOc1cccc(N)c1,-62.9%
20,NC(=O)/N=N/C(N)=O,-43.1%
21,Nc1cccc(N)c1,-41.9%
22,COc1cccc2sc(N)nc12,-58.4%
23,Cc1ccc2c(c1[N+](=O)[O-])C(=O)c1ccccc1C2=O,-81.1%
24,C[C@@H]1CC2(OC3C[C@@]4(C)C5=CC[C@H]6C(C)(C)C(O[C@@H]7OC[C@@H](O)[C@H](O)[C@H]7O)CC[C@@]67C[C@@]57CC[C@]4(C)C31)OC(O)C1(C)OC21 (stereo partly specified),-49.1%
25,O=[N+]([O-])c1ccc2nc[nH]c2c1,-33.2%
26,CC1=C(/C=C/C(C)=C/C=C/C(C)=C\C=O)C(C)(C)CCC1,-50.5%
